Values without a mark were called inactive. Records with an inconclusive call do not appear. Where a call stands in place of a potency, no number is given. Active and inactive are the calls of the source. Unless noted, the call rests on the fitted dose curve; in most records, active means well fitted curve in the direction sought with a large enough effect in the repeat runs; inconclusive means weak or mixed curves; inactive means no such curve, though single readings can be large; an effect the other way counts as inactive or inconclusive.
Tests used:
[1] = qHTS assay to identify small molecule antagonists of the progesterone receptor (PR) signaling pathway - cell viability counter screen (AID 1346798); further: nearly all actives have a fitted effect of over 50% in size; further: potency means the concentration at half of the fitted maximal effect
Method in brief: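 ATP content as viability readout: CellTiter-Glo luminescence, 30 min room temperature, in PR-UAS-bla HEK293T cells after 16 hr compound/R5020 treatment at 37C and 5% CO2.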

[2] = qHTS assay to identify small molecule agonists of the progesterone receptor (PR) signaling pathway - cell viability counter screen (AID 1346799; calls by dose curve; further: nearly all actives have a fitted effect of over 45% in size; further: potency means the concentration at half of the fitted maximal effect)
Method in brief: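 Cytotoxicity in PR-bla HEK293T cells: 16 h compound, 37C; CellTiter-Glo added post-FRET read; luminescence after 30 min RT.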

[3] = qHTS assay to identify small molecule antagonists of the TGF-beta/Smad signaling pathway - cell viability counter screen (AID 1346824); further: nearly all actives have a fitted effect of over 50% in size
Method in brief: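 SBE-bla HEK 293T cells, incubated overnight, then compound plus 0.25 ng/mL TGF-beta1 (stock added) for 5 hr at 37 C. Viability was read in the same wells by CellTiter-Glo luminescence after 30 min at room temperature.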

[4] = qHTS assay to identify small molecule agonists of the TGF-beta/Smad signaling pathway - cell viability counter screen (AID 1346829); further: top concentration of the series differs between compounds; nearly all actives have a fitted effect of over 45% in size
Method in brief: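 Luminescence from CellTiter-Glo, read after a 30 min room-temperature incubation, gives cell viability of SBE-bla HEK 293T cells treated 5 hr with compounds at 37 C.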

[5] = qHTS assay to identify small molecule agonists of the TGF-beta/Smad signaling pathway (AID 1346859; active means well fitted activation curve with a large enough effect in the signal ratio in the repeat runs, not every such curve was filed as active; the % refers to the signal ratio; further: series mostly up to about 77 µM)
Method in brief: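 Stable Smad binding element-beta-lactamase HEK 293T cells; 5 hr compound exposure at 37 C under 5% CO2; 2 hr room-temperature substrate step; fluorescence excited at 405 nm, collected at 460 nm and 530 nm.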

[6] = biological target: Thyrotropin-releasing hormone receptor (Homo sapiens) (UniProt P34981); assay: qHTS assay to identify small molecule antagonists of the thyrotropin-releasing hormone receptor (TRHR) signaling pathway (AID 1346877; active means well fitted inhibition curve with a large enough effect in the repeat runs, not every such curve was filed as active; further: series mostly up to about 51 µM)
Chain of Thyrotropin-releasing hormone receptor (Homo sapiens) (P34981 whole entry, looked up): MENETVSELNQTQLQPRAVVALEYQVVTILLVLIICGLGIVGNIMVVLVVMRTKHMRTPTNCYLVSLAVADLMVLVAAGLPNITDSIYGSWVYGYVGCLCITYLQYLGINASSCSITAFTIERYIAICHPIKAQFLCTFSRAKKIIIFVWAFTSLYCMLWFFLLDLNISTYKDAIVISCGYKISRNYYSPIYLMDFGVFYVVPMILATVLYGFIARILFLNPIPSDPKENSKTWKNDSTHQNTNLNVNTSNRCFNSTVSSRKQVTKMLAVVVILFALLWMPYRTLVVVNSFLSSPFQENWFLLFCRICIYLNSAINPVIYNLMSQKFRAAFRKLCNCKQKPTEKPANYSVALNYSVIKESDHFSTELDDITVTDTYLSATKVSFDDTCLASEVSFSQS
Method in brief: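 Human TRHR in HEK293 cells; inhibition of the intracellular calcium rise triggered by 1 nM TRH was followed by fluorescence over 3 min. Compounds were run at 15 concentrations, three replicates each.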

[7] = biological target: Thyrotropin-releasing hormone receptor (Homo sapiens) (UniProt P34981); assay: qHTS assay to identify small molecule agonists of the thyrotropin-releasing hormone receptor (TRHR) signaling pathway (AID 1346891; calls by dose curve;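 further: HEK293 cells expressing TRHR with calcium dye readout; series mostly up to about 58 µM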)
Method in brief: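 In 1536-format, 1500 TRHR-Hek293 cells per well grew 18 h, took up calcium dye for 2 h at 37 °C, received compound, and were read kinetically; 15-point titrations, triplicates.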

[8] = Human pregnane X receptor (PXR) small molecule agonists, qHTS cell viability counter screen (AID 1346977); further: nearly all actives have a fitted effect of over 50% in size; further: potency means the concentration at half of the fitted maximal effect
Method in brief: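 Readout is CellTiter-Fluor fluorescence from PXR-Luc HepG2 cells. Plated cells rested 5hr, then were treated with compounds for 24hr at 37C and 5% CO2, with reagent present during the last hour.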

[9] = Caspase-3/7 induction in CHO-K1 cells by small molecules, qHTS cell viability counter screen (AID 1346979); further: nearly all actives have a fitted effect of over 35% in size; further: potency means the concentration at half of the fitted maximal effect
Method in brief: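 To flag cytotoxic compounds, treated CHO-K1 wild-type cells were given CellTiter-Fluor at 16hr and read fluorescently after 1hr at 37C; the caspase-3/7 luminescence was measured in these same wells.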

[10] = Caspase-3/7 induction in HepG2 cells by small molecules, qHTS assay (AID 1346978); further: nearly all actives have a fitted effect of over 15% in size
Method in brief: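 Wild-type HepG2 cells, 2,000/well, settled 5 hr at 37 C and 5% CO2, then compound-treated for 17 hr; caspase-3/7 activity read by luminescent Caspase-Glo 3/7 after 30 min at room temperature.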

Row | Structure (SMILES) | Potency [1] | Potency [2] | Potency [3] | Potency [4] | outcome [5] | Potency [6] | Potency [7] | Potency [8] | Potency [9] | Potency [10]
1 | CCN(CC)c1ccc(C=O)cc1 | inactive | inactive | inactive | inactive | inactive | inactive | inactive | inactive | inactive | 
2 | O=C(CCN1CCC(c2ccccc2)C1)c1ccc2c(c1)OCCO2 (centres undefined) | inactive |  | inactive | inactive | inactive | inactive | inactive | 23.7 µM (active) |  | inactive
3 | Cc1ccc(C2OC[C@@H]3OC(c4ccc(C)cc4)O[C@H]([C@H](O)CO)[C@@H]3O2)cc1 (some centres undefined) | inactive |  | inactive | inactive | inactive | inactive | inactive | inactive | inactive | 
4 | Oc1cccc2c(O)cccc12 | inactive |  | inactive | inactive | inactive | inactive | inactive |  | 54.5 µM (active) | inactive
5 | Cc1cc(Br)ccc1NC(=O)CCl | 15.4 µM (active) | 27.3 µM (active) | inactive |  |  | inactive | inactive | 54.5 µM (active) | 21.7 µM (active) | inactive
6 | COC(=O)c1ccc([N+](=O)[O-])cc1 | inactive |  | inactive | inactive | inactive | inactive | inactive | inactive | inactive | inactive
7 | COc1c(Br)cc(Br)c(C)c1Br | inactive |  | inactive | inactive | inactive | inactive | inactive | inactive | inactive | 
8 | Cn1ccnc1 | inactive | inactive |  | inactive | inactive | inactive | inactive | inactive | inactive | inactive
9 | CCOC(=O)C1=NN(c2ccc(Cl)cc2Cl)C(C)(C(=O)OCC)C1 (centres undefined) | inactive |  | inactive | inactive | inactive | inactive | inactive | inactive |  | inactive
10 | N#Cc1nc(Cl)c(Cl)c(Cl)c1Cl | 24.3 µM (active) |  | inactive | inactive | inactive | inactive | inactive | 48.6 µM (active) | 1.72 µM (active) | inactive
11 | C/C(=N\[Si](C)(C)C)O[Si](C)(C)C | inactive |  | inactive | inactive | inactive | inactive | inactive | inactive | inactive | 
12 | CC(C)(C)c1cc(CCC(=O)OCCSCCOC(=O)CCc2cc(C(C)(C)C)c(O)c(C(C)(C)C)c2)cc(C(C)(C)C)c1O | inactive |  | inactive | inactive | inactive | inactive | inactive | inactive | inactive | inactive
13 | SC1CCCCC1 | inactive |  | inactive | inactive | inactive | inactive | inactive | inactive |  | inactive
14 | Nc1ccc(F)c([N+](=O)[O-])c1 | inactive |  | inactive | inactive | inactive | inactive | inactive | inactive | inactive | 
15 | Cc1ccc(C=O)cc1 | inactive | inactive |  | inactive | inactive | inactive | inactive | inactive |  | inactive
16 | C=C(C)CCO | inactive |  | inactive | inactive | inactive | inactive | inactive | inactive | inactive | 
17 | C=Cc1ccncc1 | inactive |  | inactive | inactive | inactive | inactive | inactive | inactive | inactive | inactive
18 | CCNc1nc(NC(C)(C)C)nc(OC)n1 | inactive |  | inactive | inactive | inactive | inactive | inactive | inactive |  | 
19 | C=CC(=O)O[C@H]1C[C@@H]2CC[C@@]1(C)C2(C)C | inactive |  | inactive | inactive | inactive | inactive | inactive | inactive | inactive | 
20 | O=[N+]([O-])c1ccc(CO)cc1 | inactive |  | inactive | inactive | inactive | inactive | inactive | inactive |  | inactive
21 | Brc1cc(Br)cc(Br)c1 | inactive |  | inactive | inactive | inactive | inactive | inactive | inactive | inactive | 
22 | CC(c1cc(C(C)(C)C)cc(C(C)(C)C)c1O)c1cc(C(C)(C)C)cc(C(C)(C)C)c1O | inactive |  | inactive | inactive | inactive | inactive | inactive | inactive |  | inactive
23 | CC(C)=NNC(N)=S | 21.7 µM (active) |  | inactive | inactive | inactive | inactive | inactive | inactive |  | inactive
24 | C[C@H]1O[C@@H](O[C@H]2CC[C@@]3(C)[C@H](CC[C@@H]4[C@@H]3C[C@@H](O)[C@]3(C)[C@@H](C5=CC(=O)OC5)CC[C@]43O)C2)C[C@H](O)[C@@H]1O[C@H]1C[C@H](O)[C@H](O[C@H]2C[C@H](O)[C@H](O[C@@H]3O[C@H](CO)[C@@H](O)[C@H](O)[C@H]3O)[C@@H](C)O2)[C@@H](C)O1 | 0.298 µM (active) | 0.266 µM (active) |  |  |  | inactive | inactive |  | inactive | 
25 | CCC(C)(C)c1ccc(CC(C)CN2C[C@@H](C)O[C@@H](C)C2)cc1 (some centres undefined) | inactive |  | inactive | inactive | inactive | inactive | inactive | inactive |  | inactive
26 | CN(C[C@@H](CC[N+]12CCC(C3CCCCC3)(CC1)CC2)c1ccc(Cl)c(Cl)c1)C(=O)c1cc(C(F)(F)F)cc(C(F)(F)F)c1 | 27.3 µM (active) | 13.7 µM (active) | inactive |  |  | inactive | inactive |  | 61.1 µM (active) | inactive

— PubChem BioAssay (Tox21)
